Measurements reported in PubChem BioAssay.
Unmarked numbers belong to inactive results. Calls of active or inactive are those of the source. Unless noted, no stated cut-off is given here; in the data, active means inhibition above about 33%; inactive means the rest.

Tested on: not listed separately
Assay: compounds suppressing VP16-driven luciferase signal – cell-based, luminescence, high throughput, counter-screen for LRH-1 inverse agonist project (AID 651615)
Conditions: Gal4-VP16 luciferase reporter cells, at 3.6 µM, stronger effect = higher value
For `CCCCCc1c(CC)ncn1CCc1ccccc1OC`, the inhibition was 31.8% (active). In the case of `COc1ccccc1-c1cc(NC=O)c2ncc(-c3ccc(S(C)(=O)=O)cc3)n2c1`, the inhibition is reported as -33.2%. `C=CC(=O)Nc1cccc(Oc2ncnc3[nH]cc(-c4cnc5ccccc5c4)c23)c1` showed an inhibition of 18.2%. Compound `COc1ccc(-c2c(C)cc3oc(=O)cc(-c4ccccc4)c3c2C)cc1` has an inhibition of 17.3%. With `O=C(CCl)N1CCN(S(=O)(=O)Cc2ccccc2)CC1` the inhibition was 15.9%. In the case of `CC1C/C(=C\c2cccnc2)C(=O)/C(=C/c2cccnc2)C1` (centres undefined), the inhibition is reported as 91.5% (active). `COc1ccc(NC(=O)CN2C(=O)NC3(CCCc4ccccc43)C2=O)c(OC)c1` (centres undefined) gave an inhibition of -6.1%. Compound `O=C(Nc1ccc(S(=O)(=O)N2CCCC2)cc1)c1ccc([N+](=O)[O-])o1` has an inhibition of 15.1%. With `O=C1C=C(c2ccccc2)OC2(CCCC2)O1` the inhibition was -4.15%. `O=C(CC1C(=O)NCCN1C(=S)Nc1ccccc1)Nc1ccc2c(c1)OCCO2` (centres undefined) showed an inhibition of -25.2%. In the case of `CCOc1ccc(NC(=O)Cn2cc(C(=O)C3CC3)c3ccccc32)cc1`, the inhibition is reported as -14.7%. With `c1ccc2c(c1)CCN(c1ncnc3c1[nH]c1ccccc13)C2` the inhibition was 58.2% (active). `COc1ccc(Oc2ccc(NC(=O)c3ccccc3C)cc2)cc1` showed an inhibition of -18.1%. In the case of `CC1(c2ccc3ccccc3c2)NC(=O)N(CC(=O)N2CCN(Cc3ccc(C#N)cc3)CC2)C1=O` (centres undefined), the inhibition is reported as 53.5% (active). With `CCCCCCCn1ccc(=N)cc1` the inhibition was 67.9% (active). Compound `O=C(Nc1cccnc1)c1ccc([N+](=O)[O-])s1` has an inhibition of 11.1%. With `CCS(=O)(=O)N1Cc2cc(C(=O)NCC3CC3)nc(-c3cccc(-c4cccnc4)c3)c2[C@@H]1CCO` the inhibition was -27.8%. With `CCOC(=O)C1CCN(Cc2cc(Cl)c3ccccc3c2O)CC1` the inhibition was 2.83%. With `O=[N+]([O-])c1cc2ncccc2c2ncccc12` the inhibition was -8.8%. `Nc1ccc(C(=O)NN2C(=O)[C@H](Cl)C2c2ccc(Cl)cc2)cc1` (some centres undefined) showed an inhibition of -16.2%. For `Cc1ccc(C(=O)Sc2cccccc2=O)cc1`, the inhibition was 96.8% (active). With `COc1cccc(-c2cnc3c(NC=O)cc(-c4ccc(S(C)(=O)=O)cc4)cn23)c1` the inhibition was -0.78%. With `Cc1c(NC(=O)c2ccc([N+](=O)[O-])o2)cccc1-c1nc2ncccc2o1` the inhibition was -13.2%. `NC1=CC(=O)C(=O)c2ccccc21` showed an inhibition of -6.09%. Work on `COc1ccccc1NC(=O)c1ccc(NC(=O)COC(=O)C(C)C)cc1` yielded an inhibition of -39.4%. With `COc1ccc(CCNC(=O)CSC2=Nc3ccccc3C3=NC(C(C)C)C(=O)N23)cc1OC` (centres undefined) the inhibition was 0.61%. For `Cc1nc2ccccc2n1Cc1ccc(Cl)cc1`, the inhibition was 47% (active). With `CCOC(=O)c1ccc(Nc2nc(-c3cccnc3)nc3ccccc23)cc1` the inhibition was 11.4%. For `COc1cc(C2CC(=O)c3c([nH]c(C(=O)OCCOC(C)C)c3C)C2)cc(OC)c1OC` (centres undefined), the inhibition was 43.3% (active). Work on `COc1ccc(NC(=O)CSc2ncnc3c2cnn3Cc2ccccc2)cc1` yielded an inhibition of 2.38%. With `Cc1ccc[n+](CC(=O)Nc2ccc([N+](=O)[O-])cc2)c1` the inhibition was -13.3%. For `Cc1cc(OCC(=O)N2CCC(O)CC2)c2c(C)cc(=O)oc2c1`, the inhibition was -6.7%. Compound `CC(C)n1c(SCC(=O)Nc2ccc(N3CCOCC3)cc2)nnc1-c1ccco1` has an inhibition of -2.66%. In the case of `C#CCN(C[C@@H]1[C@@H](OC(=O)NCC2CCCCC2)[C@@H](OC(=O)NCC2CCCCC2)Cn2c(=O)ccc(=O)n21)S(=O)(=O)c1ccc(C)cc1`, the inhibition is reported as 70.8% (active). With `Cn1cc(Cl)c(C(=O)OCC(=O)Nc2ccc(S(N)(=O)=O)cc2)n1` the inhibition was -12.4%. Work on `CCOc1ccc(NC(=O)CSc2nc3ccccc3c(=O)n2CCCC(=O)NCC2CCCO2)cc1` (centres undefined) yielded an inhibition of -6.22%. `CCOc1ccc(NC(=O)CSc2nnc(CNC(=O)c3cccs3)o2)cc1` showed an inhibition of -0.65%. Work on `NC(=S)N/N=C/c1ccc(C(F)(F)F)cc1` yielded an inhibition of 9.68%. In the case of `O=C(OCC(=O)N1CCN(c2ccccc2)CC1)c1ccc2ccccc2n1`, the inhibition is reported as 2.06%.

Tested on: transactivating tegument protein VP16 (Human herpesvirus 1)
Assay: compounds suppressing VP16-driven luciferase signal – cell-based, luminescence, single concentration, counter-screen for SRC2 inhibitor project (AID 652007; in the data active means inhibition above about 36%)
Conditions: cell-based VP16 transactivation luciferase reporter, at 8.9 µM, stronger effect = higher value
`CCCCCc1c(CC)ncn1CCc1ccccc1OC` showed an inhibition of 2.9%. `O=C(CCl)N1CCN(S(=O)(=O)Cc2ccccc2)CC1` gave an inhibition of 12.1%. In the case of `CC1C/C(=C\c2cccnc2)C(=O)/C(=C/c2cccnc2)C1` (centres undefined), the inhibition is reported as 98% (active). Compound `c1ccc2c(c1)CCN(c1ncnc3c1[nH]c1ccccc13)C2` has an inhibition of 25.4%. In the case of `Cc1ccc(C(=O)Sc2cccccc2=O)cc1`, the inhibition is reported as 92.9% (active).

Target: Nuclear receptor coactivator 2 (Homo sapiens) (UniProt Q15596)
Sequence (Q15596 whole entry, looked up, the tested form may be a part): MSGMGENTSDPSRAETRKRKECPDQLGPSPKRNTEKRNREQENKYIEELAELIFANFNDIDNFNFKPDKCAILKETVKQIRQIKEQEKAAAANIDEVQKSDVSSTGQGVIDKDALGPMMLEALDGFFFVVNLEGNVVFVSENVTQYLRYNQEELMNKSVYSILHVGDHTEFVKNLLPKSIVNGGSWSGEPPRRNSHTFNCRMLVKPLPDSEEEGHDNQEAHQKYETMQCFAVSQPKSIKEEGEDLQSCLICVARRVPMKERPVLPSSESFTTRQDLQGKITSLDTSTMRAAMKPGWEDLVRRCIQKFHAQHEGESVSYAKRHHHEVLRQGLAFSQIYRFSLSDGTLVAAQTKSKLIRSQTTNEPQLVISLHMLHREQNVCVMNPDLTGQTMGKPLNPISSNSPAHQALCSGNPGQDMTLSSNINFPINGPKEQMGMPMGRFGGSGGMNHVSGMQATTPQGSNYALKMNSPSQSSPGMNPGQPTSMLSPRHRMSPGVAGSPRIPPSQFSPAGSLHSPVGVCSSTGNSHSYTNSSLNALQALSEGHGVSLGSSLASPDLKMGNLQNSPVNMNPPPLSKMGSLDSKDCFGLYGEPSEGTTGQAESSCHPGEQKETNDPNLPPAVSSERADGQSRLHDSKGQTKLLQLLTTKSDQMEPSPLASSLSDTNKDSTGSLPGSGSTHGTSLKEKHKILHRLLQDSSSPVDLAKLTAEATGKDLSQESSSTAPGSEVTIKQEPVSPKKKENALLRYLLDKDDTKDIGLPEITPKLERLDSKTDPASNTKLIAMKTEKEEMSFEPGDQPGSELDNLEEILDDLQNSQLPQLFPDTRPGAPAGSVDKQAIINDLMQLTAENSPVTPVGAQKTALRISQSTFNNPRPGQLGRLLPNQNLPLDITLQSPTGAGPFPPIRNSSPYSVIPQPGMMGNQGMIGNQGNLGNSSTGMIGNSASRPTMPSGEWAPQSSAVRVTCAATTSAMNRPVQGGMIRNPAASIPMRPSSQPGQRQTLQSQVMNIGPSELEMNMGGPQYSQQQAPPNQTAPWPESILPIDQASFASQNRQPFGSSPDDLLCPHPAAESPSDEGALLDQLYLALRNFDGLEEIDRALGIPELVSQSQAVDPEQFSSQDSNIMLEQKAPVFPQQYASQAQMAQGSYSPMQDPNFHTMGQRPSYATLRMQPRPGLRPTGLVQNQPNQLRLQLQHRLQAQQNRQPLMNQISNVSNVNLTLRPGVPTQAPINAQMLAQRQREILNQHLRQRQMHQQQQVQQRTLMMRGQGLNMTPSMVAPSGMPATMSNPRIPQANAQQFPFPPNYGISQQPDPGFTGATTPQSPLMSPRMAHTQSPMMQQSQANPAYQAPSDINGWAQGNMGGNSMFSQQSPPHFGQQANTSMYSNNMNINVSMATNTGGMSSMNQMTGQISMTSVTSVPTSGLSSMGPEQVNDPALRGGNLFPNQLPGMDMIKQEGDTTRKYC
Assay: inhibition of GAL4-SRC2 driven luciferase expression – cell-based, luminescence, HEK293, triplicate, confirmation (AID 652008;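 active means mean inhibition above 46.5%, the solvent-only control mean plus 3 SD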;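 further: 0% = DMSO-treated cells and 100% = Gossypol at 36 µM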)
Conditions: HEK293 GAL4-SRC2 luciferase reporter, at 8.9 µM, stronger effect = higher value
`CCCCCc1c(CC)ncn1CCc1ccccc1OC` gave an inhibition of 1.53%. Work on `O=C(CCl)N1CCN(S(=O)(=O)Cc2ccccc2)CC1` yielded an inhibition of 46.2%. In the case of `CC1C/C(=C\c2cccnc2)C(=O)/C(=C/c2cccnc2)C1` (centres undefined), the inhibition is reported as 93.9% (active). `c1ccc2c(c1)CCN(c1ncnc3c1[nH]c1ccccc13)C2` gave an inhibition of 40.2%. For `Cc1ccc(C(=O)Sc2cccccc2=O)cc1`, the inhibition was 99.2% (active).
